# Experimental data from PubChem BioAssay (NCI).
# Compounds without any hit were thinned out: in the full panel of roughly 79,000, 15% have a hit. Values without a mark were called inactive. The source made the active and inactive calls. No stated cut-off is given here; in the data, active means growth inhibition above about 70%; inactive means the rest.
# Assays:
# [1] = NCI Yeast Anticancer Drug Screen. Data for the rad52 strain (AID 147);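 further: 0% = growth of vehicle-treated control cultures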; settings: S. cerevisiae rad52 mutant growth inhibition, hits give high values
# How it was run: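 Measured: yeast growth inhibition. System: strain with a defined DNA damage repair alteration. Reference: vehicle-treated control cultures.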
# [2] = NCI Yeast Anticancer Drug Screen. Data for the wt1 strain (AID 149);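 further: 0% = growth of vehicle-treated wt1 cultures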; settings: S. cerevisiae wt1 strain (SPY 50644) growth inhibition, hits give high values
# How it was run: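 Each compound is tested on wt1 yeast and the loss of growth versus vehicle gives the inhibition value.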
# [3] = NCI Yeast Anticancer Drug Screen. Data for the rad50EPP+ strain (AID 151);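 further: 0% = growth of vehicle-treated control cultures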; settings: S. cerevisiae rad50 mutant strain, hits give high values
# How it was run: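 One strain with a rad50 alteration (rad50EPP+) was compound-treated, its growth then compared to that of vehicle controls.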
# [4] = NCI Yeast Anticancer Drug Screen. Data for the rad50 strain (AID 155);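 further: 0% = growth of vehicle-only cultures of the same strain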; settings: S. cerevisiae rad50 strain growth inhibition, hits give high values
# How it was run: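 Vehicle-treated cultures provide the reference for the growth inhibition reported for compound-exposed, repair-deficient yeast.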
# [5] = NCI Yeast Anticancer Drug Screen. Data for the mec2-1 strain (AID 157); settings: S. cerevisiae mec2-1 strain, hits give high values
# How it was run: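 Test agents were screened against the mec2-1 yeast strain, with defined DNA repair or cell cycle alteration. Growth was scored as inhibition against vehicle-only controls.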
# [6] = NCI Yeast Anticancer Drug Screen. Data for the rad14 strain (AID 159);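 further: 0% = growth of vehicle-treated control cultures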; settings: S. cerevisiae rad14 strain growth inhibition, hits give high values
# How it was run: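 Inhibition of growth is reported for a repair-deficient yeast mutant following compound treatment, calculated relative to cultures that received vehicle.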
# [7] = NCI Yeast Anticancer Drug Screen. Data for the sgs1 mgt1 strain (AID 161);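 further: 0% = growth of cultures given vehicle only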; settings: S. cerevisiae sgs1 mgt1 strain, hits give high values
# How it was run: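 Read-out: growth inhibition vs vehicle controls. Cells: mutant yeast strain deficient in DNA damage repair.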
# [8] = NCI Yeast Anticancer Drug Screen. Data for the CLN2oe strain (AID 163);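 further: 0% = growth of vehicle-only control cultures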; settings: S. cerevisiae CLN2oe strain, hits give high values
# How it was run: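 Here, growth inhibition in a cell-cycle-altered yeast strain after compound exposure was quantified against vehicle control growth.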
# [9] = NCI Yeast Anticancer Drug Screen. Data for the cln2 rad14 strain (AID 165);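 further: 0% = growth equal to vehicle treated cultures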; settings: S. cerevisiae cln2 rad14 strain, hits give high values
# How it was run: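 Growth of compound-exposed yeast (cln2 rad14 genotype) measured and expressed as inhibition relative to vehicle.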
# [10] = NCI Yeast Anticancer Drug Screen. Data for the bub3 strain (AID 167); settings: S. cerevisiae bub3 mutant strain, hits give high values
# How it was run: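 Mutant yeast screening strain plus compound; vehicle-treated cultures serve as the 0% inhibition reference.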
# [11] = NCI Yeast Anticancer Drug Screen. Data for the wt2 strain (AID 169); settings: S. cerevisiae wt2 strain growth inhibition, hits give high values
# How it was run: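 Genetically defined yeast strains from a DNA-repair/cell-cycle panel were used. Compound-exposed yeast growth was measured, and the inhibition was calculated relative to vehicle treatment.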
# [12] = NCI Yeast Anticancer Drug Screen. Data for the mlh1 strain (AID 171);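 further: 0% = growth of vehicle-treated control cultures of the same strain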; settings: S. cerevisiae mlh1 strain growth inhibition, hits give high values
# How it was run: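 Here the genetically defined yeast mutant is grown with each compound, and the extent to which its growth falls below that of vehicle-exposed cells is reported.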
# [13] = NCI Yeast Anticancer Drug Screen. Data for the sgs1 strain (AID 173);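 further: 0% = growth of vehicle-only control cultures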; settings: S. cerevisiae sgs1 mutant, hits give high values
# How it was run: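 Relative growth inhibition, referenced to vehicle, was determined in a yeast strain with a defined alteration affecting DNA damage repair or cell cycle control after compound exposure.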
# [14] = NCI Yeast Anticancer Drug Screen. Data for the mlh1 rad18 strain (AID 175); settings: S. cerevisiae mlh1 rad18 strain growth inhibition, hits give high values
# How it was run: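 In this whole-cell yeast screen, a strain with altered DNA damage repair is challenged with compound, and its growth is measured against matched vehicle-treated controls.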
# [15] = NCI Yeast Anticancer Drug Screen. Data for the rad18 strain (AID 177); settings: S. cerevisiae rad18 mutant growth inhibition, hits give high values
# How it was run: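 Screen uses a yeast strain with a defined lesion in DNA damage repair; compound effect is read as loss of growth compared to untreated vehicle cultures.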
# [16] = at 5.0 µM (retest, dose inferred, filed as 0.5)
# [17] = at 50.0 µM (retest, dose inferred, filed as 5.0)
smiles,measurement,setting,value
c1ccc(N2N=C3N(c4ccccc4)C2N3c2ccccc2)cc1,growth inhibition,[1]; at 1.2 µM,-19%
same,growth inhibition,[1]; at 3.7 µM,-14%
same,growth inhibition,[1]; at 11.0 µM,4%
same,growth inhibition,[1]; at 33.0 µM,57%
same,growth inhibition,[1]; at 100.0 µM,93% (active)
same,growth inhibition,[2]; at 1.2 µM,-46%
same,growth inhibition,[2]; at 3.7 µM,-41%
same,growth inhibition,[2]; at 11.0 µM,-16%
same,growth inhibition,[2]; at 33.0 µM,34%
same,growth inhibition,[2]; at 100.0 µM,93% (active)
same,growth inhibition,[3]; at 1.2 µM,-13%
same,growth inhibition,[3]; at 3.7 µM,-8%
same,growth inhibition,[3]; at 11.0 µM,-5%
same,growth inhibition,[3]; at 33.0 µM,6%
same,growth inhibition,[3]; at 100.0 µM,1%
same,growth inhibition,[4]; at 1.2 µM,1%
same,growth inhibition,[4]; at 3.7 µM,7%
same,growth inhibition,[4]; [16],43%
same,growth inhibition,[4]; at 11.0 µM,26%
same,growth inhibition,[4]; at 33.0 µM,70% (active)
same,growth inhibition,[4]; [17],97% (active)
same,growth inhibition,[4]; at 50.0 µM,81% (active)
same,growth inhibition,[4]; at 100.0 µM,92% (active)
same,growth inhibition,[5]; at 1.2 µM,-19%
same,growth inhibition,[5]; at 3.7 µM,-22%
same,growth inhibition,[5]; [16],35%
same,growth inhibition,[5]; at 11.0 µM,3%
same,growth inhibition,[5]; at 33.0 µM,44%
same,growth inhibition,[5]; [17],98% (active)
same,growth inhibition,[5]; at 50.0 µM,69.2%
same,growth inhibition,[5]; at 100.0 µM,93% (active)
same,growth inhibition,[6]; at 1.2 µM,-33%
same,growth inhibition,[6]; at 3.7 µM,-36%
same,growth inhibition,[6]; at 11.0 µM,-20%
same,growth inhibition,[6]; at 33.0 µM,20%
same,growth inhibition,[6]; at 100.0 µM,92% (active)
same,growth inhibition,[7]; [16],-16%
same,growth inhibition,[7]; [17],57%
same,growth inhibition,[7]; at 50.0 µM,81% (active)
same,growth inhibition,[8]; at 1.2 µM,-12%
same,growth inhibition,[8]; at 3.7 µM,-7%
same,growth inhibition,[8]; at 11.0 µM,-10%
same,growth inhibition,[8]; at 33.0 µM,51%
same,growth inhibition,[8]; at 100.0 µM,92% (active)
same,growth inhibition,[9]; [16],28%
same,growth inhibition,[9]; [17],75% (active)
same,growth inhibition,[9]; at 50.0 µM,59.5%
same,growth inhibition,[10]; at 1.2 µM,-6%
same,growth inhibition,[10]; at 3.7 µM,-1%
same,growth inhibition,[10]; [16],28%
same,growth inhibition,[10]; at 11.0 µM,29%
same,growth inhibition,[10]; at 33.0 µM,80% (active)
same,growth inhibition,[10]; [17],81% (active)
same,growth inhibition,[10]; at 50.0 µM,82.5% (active)
same,growth inhibition,[10]; at 100.0 µM,92% (active)
same,growth inhibition,[11]; at 1.2 µM,-17%
same,growth inhibition,[11]; at 3.7 µM,-7%
same,growth inhibition,[11]; at 11.0 µM,1%
same,growth inhibition,[11]; at 33.0 µM,44%
same,growth inhibition,[11]; at 100.0 µM,94% (active)
same,growth inhibition,[12]; at 1.2 µM,-28%
same,growth inhibition,[12]; at 3.7 µM,-22%
same,growth inhibition,[12]; at 11.0 µM,-7%
same,growth inhibition,[12]; at 33.0 µM,37%
same,growth inhibition,[12]; at 100.0 µM,93% (active)
same,growth inhibition,[13]; at 1.2 µM,2%
same,growth inhibition,[13]; at 3.7 µM,-29%
same,growth inhibition,[13]; at 11.0 µM,2%
same,growth inhibition,[13]; at 33.0 µM,41%
same,growth inhibition,[13]; at 100.0 µM,93% (active)
same,growth inhibition,[14]; [16],38%
same,growth inhibition,[14]; [17],99% (active)
same,growth inhibition,[14]; at 50.0 µM,77.5% (active)
same,growth inhibition,[15]; at 1.2 µM,12%
same,growth inhibition,[15]; at 3.7 µM,10%
same,growth inhibition,[15]; at 11.0 µM,-3%
same,growth inhibition,[15]; at 33.0 µM,60%
same,growth inhibition,[15]; at 100.0 µM,94% (active)
